This is a sample that favours compounds with a hit; in the whole collection about 2.7% have one here.
pPAFAH inh: inhibitors of human plasma PAF acetylhydrolase (pPAFAH); Q13093; hit rate 1.5% among 330,000; recombinant pPAFAH, FP-rhodamine probe fluorescence polarization; inhibition, % at 3.39 µM;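 active means inhibition above the mean inhibition across the screen plus 3 SD, cut at about 25% in these data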;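 further: inhibitors block binding of the rhodamine activity-based probe so polarization drops; 0% = enzyme with DMSO and 100% = wells lacking pPAFAH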
Target sequence (Q13093 whole entry, looked up): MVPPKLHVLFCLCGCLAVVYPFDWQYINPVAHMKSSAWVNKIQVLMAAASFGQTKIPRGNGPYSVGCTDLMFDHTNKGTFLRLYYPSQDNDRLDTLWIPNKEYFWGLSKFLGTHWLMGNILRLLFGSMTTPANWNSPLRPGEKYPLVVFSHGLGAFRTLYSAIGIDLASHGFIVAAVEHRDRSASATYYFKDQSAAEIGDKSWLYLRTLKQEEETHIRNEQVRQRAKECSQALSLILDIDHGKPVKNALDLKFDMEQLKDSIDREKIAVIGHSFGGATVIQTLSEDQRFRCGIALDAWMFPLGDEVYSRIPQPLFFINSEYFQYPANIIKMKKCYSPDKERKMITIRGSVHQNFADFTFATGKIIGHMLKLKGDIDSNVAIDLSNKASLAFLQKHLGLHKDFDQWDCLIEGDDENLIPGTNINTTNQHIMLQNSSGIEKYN
TCR CD3 inh: inhibitors of human TCR-CD3 interaction | hit rate 0.37% among 360,000 | TAMRA-labeled TCR probe fluorescence, biochemical | inhibition, % at 9.4 µM | AID 651800; in the data active means inhibition above about 19%;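 further: recombinant mutant TCR 2C K166C tagged with TAMRA read by polarization; 0% = receptor in buffer alone and 100% = receptor with positive control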
PAFAH1B2 inh: inhibitors of human PAFAH1B2; P68402; recombinant PAFAH1B2, FP-rhodamine activity probe, fluorescence polarization; inhibition, % at 3.39 µM; hit rate 1.2% among 340,000;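 active means inhibition above the mean of all tested compounds plus 3 SD, cut at about 24% in these data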;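 further: 0% = enzyme with DMSO and 100% = wells lacking PAFAH1B2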
PAFAH1B3 FP inh: blocks human PAF acetylhydrolase 1B catalytic subunit 3 | recombinant PAFAH1B3, FP-rhodamine probe, fluorescence polarization | inhibition, % at 3.39 µM | hit rate 0.28% among 340,000;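 active means inhibition above the screen-wide average of all tested compounds plus 3 SD, cut at about 25% in these data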;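 further: 0% = enzyme with DMSO only and 100% = wells lacking PAFAH1B3 protein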
PAFAH2 FP inh: inhibitors of human PAFAH2; inhibition, % at 3.39 µM; recombinant PAFAH2, FP-rhodamine activity probe, fluorescence polarization; hit rate 0.99% among 340,000;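 active means inhibition above the mean over all tested compounds plus 3 SD, cut at about 30% in these data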;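 further: inhibitors block probe labeling of enzyme so polarization drops; 0% = enzyme with DMSO and 100% = wells lacking PAFAH2 protein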
pPAFAH FP conf: confirmation of human plasma PAF acetylhydrolase (pPAFAH) inhibitors; inhibition, % at 3.39 µM; shares compounds with pPAFAH inh; AID 463230; hit rate 72% among 2,300; recombinant pPAFAH, FP-Rh probe fluorescence polarization;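 active means mean inhibition of the triplicate above the hit cutoff set for the earlier primary screen, cut at about 25% in these data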;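 further: 0% = enzyme with DMSO and 100% = wells lacking pPAFAH enzyme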
Numbers without * were called inactive; . = not tested or not shown.

SMILES | pPAFAH inh | TCR CD3 inh | PAFAH1B2 inh | PAFAH1B3 FP inh | PAFAH2 FP inh | pPAFAH FP conf
NCCCCNCCCN | 62* | 11 | 3 | 14 | -4 | 0
COc1ccc(/C=N\NC(=O)c2cc(O)c(O)c(O)c2)cc1COc1ccc(C(=O)OCC(C)C)cc1 | 85* | 13 | 13 | 26* | 31* | 87*
O=C(C(=O)N1CCC(CNS(=O)(=O)c2ccc(C(F)(F)F)cc2)CC1)c1cccs1 | . | -6 | . | . | . | .
Cc1ccccc1NC(=O)CSc1nnc(-c2ccco2)c(-c2ccco2)n1 | 45* | . | 7 | 14 | 11 | 21
O=S(=O)(c1ccc2nc(-c3ccco3)c(-c3ccco3)nc2c1)N1CCOCC1 | 43* | 16 | 11 | 12 | 21 | 13
N#CC1=C(N)C2=C(N3CCCCC3)CCCC2C1(C#N)C#N (stereo unspecified) | 38* | . | 26* | 46* | 40* | 5
COc1ccc(N2CCN(C(=O)c3ccc(CS(=O)Cc4ccc(Cl)cc4)o3)CC2)cc1 (stereo unspecified) | 36* | -4 | 3 | -1 | 1 | 28*
O=C(O)CN1C(=O)/C(=C\c2cc(Br)ccc2OCc2ccccc2F)SC1=S | 52* | -12 | 4 | 5 | 31* | 67*
CC(C)Cn1c(N)c(-c2nc(C(C)C)c(C(=O)c3ccccc3F)s2)c(=O)n(C)c1=O | 0 | . | . | . | . | .
CCCN1CCCCC(NC(=O)c2ccccc2C)C1=O (stereo unspecified) | . | 9 | . | . | . | .
COc1ccc(S(=O)(=O)Nc2ccc(F)cc2)cc1N(C)S(=O)(=O)c1ccc(Cl)cc1 | 38* | 5 | -2 | 3 | 6 | 35*
Cc1oc(-c2ccc(F)cc2)cc1-c1nn2c(-c3ccoc3C)nnc2s1 | 35* | 5 | 0 | 6 | 16 | 17
N#CCc1nn2c3c(cnc2c1C#N)C(=O)CCC3 | 53* | 1 | 3 | 12 | 1 | 4
N#Cc1c(-c2ccccc2Cl)cc(-c2ccccc2)nc1Br | 35* | 2 | 1 | -5 | 3 | 16
CC1(C)CC(=O)C(C=Nc2ccncc2)=C(O)C1 | 2 | -1 | 2 | 8 | 1 | .
CN(C)c1ccc(-c2nnc(-c3ccccc3F)o2)cc1 | 17 | -2 | -3 | 5 | 3 | .
CN(C)C(=O)CN1C(=O)NC(c2ccccc2)(c2ccccc2)C1=O | 13 | -8 | 0 | 13 | -5 | .
O=C(CCCN1C(=O)/C(=C/c2ccco2)SC1=S)Nc1cccc(C(=O)O)c1 | 50* | 6 | 7 | 5 | 11 | 5
Cc1ccc(NC(=O)CN(C)C(=O)c2cccc(S(=O)(=O)NCc3ccccc3)c2)cc1 | 6 | -3 | 13 | 0 | -5 | .
COc1ccc2cc3c(N)c(C(=O)NCc4ccco4)sc3nc2c1 | 8 | 12 | -1 | 1 | 10 | .
OC(Cc1cccc(C=NN2CCOCC2)n1)(C(F)(F)F)C(F)(F)F | . | -7 | . | . | . | .
Cc1cccc(-n2c(SCC(=O)c3c(N)n(C4CC4)c(=O)[nH]c3=O)nnc2N2CCOCC2)c1 | 3 | -8 | -3 | -2 | 0 | .
CCOC(=O)C(C(C)=O)c1c(Br)c(O)c(O)c2c(C(=O)c3ccc(C)cc3)coc12 (stereo unspecified) | 47* | -1 | 2 | 5 | 11 | 35*
Brc1ccc2ncc3ccccc3c2c1 | . | -2 | 8 | 6 | 1 | .
O=C(NC(=S)NNC(=O)c1ccccc1F)c1cccnc1 | 6 | 18 | . | . | . | .
O=C(Nc1ccc2ncccc2c1)c1ccccc1 | 1 | 3 | -7 | 6 | -10 | .
CCCCCCCCCCCCN1[C@@H](CC(=O)O)c2cc(F)ccc2S1(=O)=O | 48* | -4 | 31* | -3 | -2 | 34*
Cc1cc(/C=C2\SC(=S)NC2=O)c(C)n1C | 39* | 6 | 7 | 17 | 23 | 7
CCN(C1CCCCC1)S(=O)(=O)c1cc2c3c(c1)CCN3C(=O)CC2 | 6 | 3 | 4 | -6 | 2 | .

Source: PubChem (The Scripps Research Institute Molecular Screening Center)
